Test results reported in PubChem BioAssay (EPA / NIEHS).
Records with an inconclusive call do not appear. Active and inactive are the calls of the source. The calls were made as follows, unless noted: active = hit-call score of the fitted dose curve at least 0.9, where 1 is the maximum; inactive = score below 0.9.

What was measured:
[1] = CCTE_Shafer_MEA_dev_LDH: CCTE's Lactate Dehydrogenase Assay for Cytotoxicity in the Neural Network Formation Assay, Shafer Lab (AID 2284068; active = hit-call score of the fitted dose curve at least 0.9, where 1 is the maximum;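 also: exposure for twelve days from plating with re-dosing on DIV 5 and 9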)
Outline: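 Primary rat cortical neurons were cultured on PEI-coated MEA plates and exposed from plating through day 12, with compound renewed at medium changes on DIV 5 and 9. LDH activity was read spectrophotometrically; loss of signal versus DMSO indicates reduced viability.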

[2] = UKN5_HCS_SBAD2_neurite_outgrowth: University of Konstanz (UKN) Leist Lab Neurite Outgrowth Assay in human iPSC-derived immature Dorsal Root Ganglia Neurons (UKN5) (AID 2284070); settings: actives raise or lower the signal
Outline: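 Read-out: calcein-AM-stained neurite area by high-content imaging, Hoechst H-33342 for viability, after 24 h exposure of iPSC-derived immature dorsal root ganglia neurons. Activity fitted in both directions relative to DMSO baseline.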

[3] = CCTE_Shafer_MEA_dev_AB: CCTE's Alamar Blue Assay for Cytotoxicity in the Neural Network Formation Assay, Shafer Lab (AID 2284083; active = hit-call score of the fitted dose curve at least 0.9, where 1 is the maximum;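 also: resazurin reduction fluorescence as viability of cultured neurons; twelve days of exposure from plating with re-dosing on DIV 5 and 9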)
Outline: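 Resazurin fluorescence, relative to DMSO, gauges viability after twelve days of exposure that began at plating of rat cortical neurons (1.5 x 10^5 cells/well, 48-well MEA); treatment renewed with full medium exchange on DIV 5 and 9.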

[4] = CCTE_Shafer_MEA_dev_mutual_information_norm: CCTE's Neural Network Formation Assay for Mutual Information Normalization, Shafer Lab (AID 2284091)
Outline: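 Developing rat cortical networks on 16-electrode MEA wells are treated throughout formation (DIV 0–12). Shared electrode information is recorded four times, converted to area-under-curve, and fitted for decreases against DMSO vehicle.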

[5] = CCTE_Shafer_MEA_dev_correlation_coefficient_mean: CCTE's Neural Network Formation Assay for Mean Correlation Coefficient, Shafer Lab (AID 2284093);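 also: well mean pairwise spike train correlation integrated as AUC over recording days 5 to 12; potency fitted for loss of correlation relative to DMSO vehicle wells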
Outline: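 Primary rat cortical neurons on PEI-coated 48-well MEA plates (16 electrodes/well) were exposed from plating day 0 through DIV12, with compound renewed at DIV5 and 9. Pairwise spike correlations were averaged per well; trapezoidal AUC across DIV5, 7, 9, 12.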

[6] = UKN2_HCS_IMR90_neural_migration: University of Konstanz (UKN) Leist Lab Neural Crest Cell Migration Assay in human induced IMR90 Pluripotent Stem Cells (UKN2) (AID 2284204); settings: actives raise or lower the signal
Outline: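 Migration of human IMR90-derived neural crest cells into a stopper-defined gap is imaged after 24 h chemical treatment. Activity is fitted bidirectionally relative to DMSO.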

[7] = IUF_NPC1b_proliferation_BrdU_72hr: Leibniz Research Institute for Environmental Medicine (IUF) 72-hour Neural Progenitor Cell Bromodeoxyuridine (BrdU) Proliferation Assay (NPC1b) (AID 2284207)
Outline: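 Proliferation of primary human neural progenitor cells: 72 h compound treatment at 37C, 5% CO2, pH 7.2-7.6, in EGF/FGF-containing medium. Readout is BrdU uptake (last 16 h) by chemiluminescent ELISA, normalised to DMSO.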

[8] = IUF_NPC1a_proliferation_area_72hr: Leibniz Research Institute for Environmental Medicine (IUF) 72-hour Neural Progenitor Cell Proliferation Area Assay (NPC1a) (AID 2284208)
Outline: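 Spheres of 0.3 mm are plated singly in growth-factor medium and exposed from day 0. After three days at 37C and 5% CO2, sphere area is measured by phase contrast imaging, with activity referenced to DMSO.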

[9] = IUF_NPC1_viability_72hr: Viability Assessment at 72 hours in the Leibniz Research Institute for Environmental Medicine (IUF) Neural Progenitor Cell Proliferation Assay (NPC1) (AID 2284209)
Outline: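 hNPC spheres, 1/well, EGF+FGF medium, 37C/5% CO2; dosed day 0, 72 h, no re-dosing. Resazurin reduction (alamar blue) fluorescence; DMSO = negative control/baseline; growth-factor-free wells as positive control.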

[10] = UKN2_HCS_IMR90_cell_viability: Viability Assessment in the University of Konstanz (UKN) Leist Lab Neural Crest Cell Migration Assay in human induced IMR90 Pluripotent Stem Cells (UKN2) (AID 2284233);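 also: viability of neural crest cells differentiated from IMR90 iPSC measured by calcein-AM fluorescence imaging; cells exposed to compound for 24 h after a 24 h migration phase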
Outline: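 Human IMR90-derived neural crest cells were allowed to migrate for 24 h into a cell-free zone, then exposed to test chemicals for 24 h. Calcein-AM and Hoechst staining with high-content imaging gave viability, analysed against DMSO baseline.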

[11] = IUF_NPC2c_oligodendrocyte_migration_120hr: Leibniz Research Institute for Environmental Medicine (IUF) 120-hour Neural Progenitor Cell Migration Assay for Oligodendrocyte Migration (NPC2c) (AID 2284297)
Outline: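 Read-out is the mean distance of O4-positive oligodendrocytes from the sphere core edge at 120 h, normalized to radial glia migration and fitted in the gain direction against DMSO. Spheres of primary human neural progenitors differentiated on laminin under continuous compound exposure.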

[12] = IUF_NPC2a_radial_glia_migration_120hr: Leibniz Research Institute for Environmental Medicine (IUF) 120-hour Neural Progenitor Cell Migration Assay for Radial Glia Migration (NPC2a) (AID 2284298)
Outline: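 Readout: distance in um from sphere core edge to migration-area edge, derived from Hoechst nuclei density with a threshold-defined polynomial boundary. Spheres: hNPC, GW 16-19, 0.3 mm, on PDL/laminin; exposure 5 days; DMSO is baseline.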

[13] = IUF_NPC2a_radial_glia_migration_72hr: Leibniz Research Institute for Environmental Medicine (IUF) 72-hour Neural Progenitor Cell Migration Assay for Radial Glia Migration (NPC2a) (AID 2284299)
Outline: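 Primary hNPC spheres, fetal brain GW 16-19, on PDL/laminin; DMEM/F12 3:1 + 1% N2. Compound dosed day 0, 7 conc. + SC, half-medium refresh day 3. 72 h brightfield, migration distance core-to-front (um), 4 directions averaged.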

[14] = IUF_NPC2b_neuronal_migration_120hr: Leibniz Research Institute for Environmental Medicine (IUF) 120-hour Neural Progenitor Cell Migration Assay for Neuron Migration (NPC2b) (AID 2284300)
Outline: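 Read-out is mean distance from sphere edge to each TUBB3-positive neuron at 120 h, expressed relative to radial glia migration distance and to DMSO baseline. Single 0.3 mm human NPC spheres differentiated on laminin under continuous compound exposure.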

[15] = IUF_NPC3_neuronal_differentiation_120hr: Leibniz Research Institute for Environmental Medicine (IUF) 120-hour Neuronal Differentiation Assay (NPC3) (AID 2284301)
Outline: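 Single 0.3 mm neurospheres from human fetal cortex were plated in differentiation medium containing test compound. Medium was half-replaced on day 3. After 120 h cells were fixed, immunostained and imaged, and neuronal fraction was scored against DMSO control.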

[16] = IUF_NPC4_neurite_length_120hr: Leibniz Research Institute for Environmental Medicine (IUF) 120-hour Neuronal Morphology Assay for Neurite Length (NPC4) (AID 2284302)
Outline: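 Read-out is mean neurite length in µm of TUBB3-positive neurons, skeletonized from high-content fluorescence images after 120 h. Single 0.3 mm primary human neural progenitor spheres differentiated on poly-D-lysine/laminin under continuous compound exposure; DMSO was baseline.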

[17] = IUF_NPC5_oligodendrocyte_differentiation_120hr: Leibniz Research Institute for Environmental Medicine (IUF) 120-hour Oligodendrocyte Differentiation Assay (NPC5) (AID 2284304; active = hit-call score of the fitted dose curve at least 0.9, where 1 is the maximum;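 also: primary human fetal neural progenitor spheres plated to migrate and differentiate; share of O4-positive cells among Hoechst nuclei found by CNN image analysis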)
Outline: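 Oligodendrocyte differentiation was scored after 120 h as the O4-positive share of Hoechst-stained nuclei across the neurosphere migration area, using a trained convolutional neural network on high-content fluorescence images. Human fetal neural progenitor spheres were dosed from day 0, normalised to DMSO.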

[18] = IUF_NPC4_neurite_area_120hr: Leibniz Research Institute for Environmental Medicine (IUF) 120-hour Neuronal Morphology Assay for Neurite Area (NPC4) (AID 2284305; active = hit-call score of the fitted dose curve at least 0.9, where 1 is the maximum)
Outline: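 Neurite area is read out as the mean pixel area, excluding nuclei, of skeletonized TUBB3-positive neurons imaged after 120 h. Primary human neural progenitor spheres differentiated on poly-D-lysine/laminin with compound present from day 0. Activity was referenced to DMSO controls.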

[19] = IUF_NPC2-5_cytotoxicity_72hr: Cytotoxicity Assessment at 72 hours in the Leibniz Research Institute for Environmental Medicine (IUF) Neural Progenitor Cell Migration and Differentiation Assay for Cytotoxicity (NPC2-5) (AID 2284306; active = hit-call score of the fitted dose curve at least 0.9, where 1 is the maximum;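 also: LDH release into supernatant measured by resorufin fluorescence marking membrane damage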)
Outline: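 Membrane integrity loss was scored from fluorescence (RFU) of resorufin generated by LDH in culture supernatant, 72 h after dosing. Differentiating human progenitor spheres received seven serial compound concentrations alongside a solvent control.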

[20] = IUF_NPC2-5_cytotoxicity_120hr: Cytotoxicity Assessment at 120 hours in the Leibniz Research Institute for Environmental Medicine (IUF) Neural Progenitor Cell Migration and Differentiation Assay (NPC2-5) (AID 2284307; active = hit-call score of the fitted dose curve at least 0.9, where 1 is the maximum)
Outline: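 Sphere plating starts differentiation and exposure together at day 0. Compound solution is half-replaced on day 3. At 120 h, medium supernatant is taken for an LDH membrane-integrity read based on resazurin reduction to resorufin fluorescence.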

[21] = IUF_NPC2-5_cell_number_120hr: Cell Number Assessment at 120 hours in the Leibniz Research Institute for Environmental Medicine (IUF) Neural Progenitor Cell Migration and Differentiation Assay (NPC2-5) (AID 2284308);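 also: count of Hoechst-stained nuclei in migration zone around plated human neural progenitor spheres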
Outline: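 hNPC spheres, one per well, PDL/laminin, N2 medium, 37C, 5% CO2. Dosing day 0 → half-medium change with fresh compound day 3 → fix 120 h. Readout: Hoechst+ nuclei count, migration area; 7 concentrations plus solvent control.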

[22] = IUF_NPC2-5_viability_120hr: Viability Assessment at 120 hours in the Leibniz Research Institute for Environmental Medicine (IUF) Neural Progenitor Cell Migration and Differentiation Assay (NPC2-5) (AID 2284312)
Outline: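 Alamar blue resorufin fluorescence read after 5 days of differentiation, with compound present from day 0 and replenished at day 3. Primary hNPC spheres on laminin-coated plates, 37C; seven concentrations plus solvent control, fitted against DMSO.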

[23] = IUF_NPC1_cytotoxicity_72hr: Cytotoxicity Assessment at 72 hours in the Leibniz Research Institute for Environmental Medicine (IUF) Neural Progenitor Cell Proliferation Assay (NPC1) (AID 2284332; active = hit-call score of the fitted dose curve at least 0.9, where 1 is the maximum;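 also: rising LDH signal means more cytotoxicity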)
Outline: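 Spheres of primary human neural progenitors are plated one per well on day 0 in growth-factor medium and dosed at once. After three days at 37C, supernatant LDH is measured fluorimetrically via resazurin reduction.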

Measured: AC50

Brc1ccc(Oc2cc(Br)c(Br)cc2Br)c(Br)c1
active: [1] 11.9 µM | [3] 13.6 µM | [5] 10 µM
inactive: all other assays above
